Screens from PubChem BioAssay.
CR mimetic SO = reduction of superoxide in aged yeast, primary screen, HTS | S. cerevisiae aged cells, superoxide DHE fluorescence; hits give low values | superoxide response (% of plate mean), % at 10 µM | 330,000 tested, 0.18% active | AID 2690, 2010;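 active means superoxide response under a set limit, about three screen SD below normal, cut at about 65% in these data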;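 further: yeast aged for seven days with compound at 30 °C before DHE staining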
NR3A LBD binder = binders of NR3A ligand-binding domain, primary screen, biophysical, differential scanning fluorimetry, uHTS. Glutamate receptor ionotropic, NMDA 3A (GRIN3A) ligand-binding domain. NR3A LBD differential scanning fluorimetry, Tm shift; 0% = protein alone, 100% = glycine-bound protein. Tm shift relative to glycine control, % at 25 µM. 340,000 tested, 2.5% active. AID 1259313, 2017;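 active means melting temperature shift of at least 10% of the positive control shift, at one fixed dose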
UBC13 inh = UBC13 polyubiquitin chain formation inhibitors, primary screen, biochemical, TR-FRET, uHTS. inhibition, % at 20 µM. 330,000 tested, 0.47% active. Ubiquitin-conjugating enzyme E2 N (Homo sapiens), P61088; in the data active means inhibition above about 45%, passing the limit was not always enough
Target sequence (P61088 whole entry, looked up): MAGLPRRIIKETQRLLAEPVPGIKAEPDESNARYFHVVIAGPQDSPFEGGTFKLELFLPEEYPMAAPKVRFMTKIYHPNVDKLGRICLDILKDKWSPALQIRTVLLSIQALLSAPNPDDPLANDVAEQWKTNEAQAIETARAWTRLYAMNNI
NALP1 yeast inh = NALP1 inflammasome inhibitors in reconstituted yeast, colorimetric, S. cerevisiae, triplicate retest; 280,000 tested, 0.61% active; AID 2071, 2009; S. cerevisiae NALP1/ASC/caspase-1 growth, X-gal OD620, 72 h; inhibition, % at 10 µM; in the data active means inhibition mostly above about 24%, no sharp cut-off; inactive means mostly below about 32%
dFosB act = activators of delta FosB homodimer, primary screen, biochemical, fluorescence polarization, TAMRA-CDK5 oligo, single point. Protein FosB (Mus musculus), P13346. purified delta FosB; percent of positive-control signal above neutral wells. activation, % at 25 µM. 340,000 tested, 0.99% active. AID 493131, 2011;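 active means mean activation above about 17%, with every replicate also reaching it, limit read from the data, passing the limit was not always enough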
Target sequence (P13346 whole entry, looked up): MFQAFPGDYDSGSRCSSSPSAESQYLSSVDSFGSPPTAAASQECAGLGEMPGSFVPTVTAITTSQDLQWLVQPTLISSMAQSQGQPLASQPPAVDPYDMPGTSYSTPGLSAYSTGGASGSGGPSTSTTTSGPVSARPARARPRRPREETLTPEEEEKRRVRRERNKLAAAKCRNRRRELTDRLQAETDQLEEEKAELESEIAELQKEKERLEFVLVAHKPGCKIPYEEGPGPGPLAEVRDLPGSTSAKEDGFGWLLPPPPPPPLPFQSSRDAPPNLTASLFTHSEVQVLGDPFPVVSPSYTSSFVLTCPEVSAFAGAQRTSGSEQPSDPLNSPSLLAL
A number is an active result; . = inactive; / = no result given. A selection: hits, their analogues and other compounds. The true share with any hit is near 4.3%.

SMILES	CR mimetic SO	NR3A LBD binder	UBC13 inh	NALP1 yeast inh	dFosB act
Cc1nccn1CC(=O)N/N=C/c1cccs1	.	.	.	.	.
O=[N+]([O-])c1cccc(/C=N\N=C2c3ccccc3-c3ccccc32)c1O	.	14.1	.	.	.
COc1cc(NC(=O)c2cnc(N)s2)cc(C(=O)Nc2cccc(C(F)(F)F)c2)c1	.	37	.	/	/
O=C(CN1C(=O)COc2ccc(S(=O)(=O)N3CCCCCC3)cc21)NCc1ccc(F)cc1	.	.	.	.	.
CC(CCc1ccccc1)NC(=O)COc1ccc(S(=O)(=O)N2CCOCC2)cc1[N+](=O)[O-] (stereo not given)	.	13	.	.	.
N#Cc1cc(Oc2ccc3ccccc3c2)c(-n2nnc3ccccc32)cc1C#N	.	13	.	.	.
COCCn1c(SCC(=O)N(C)C2CCS(=O)(=O)C2)nc2ccccc2c1=O (stereo not given)	.	.	.	.	.
C[C@H](CO)N1C[C@H](C)[C@@H](CN(C)S(C)(=O)=O)Oc2c(NC(=O)Nc3ccc(C(F)(F)F)cc3)cccc2C1=O	.	.	.	/	.
O=C(O)c1nc2nc(Cl)c(Cl)nc2[nH]1	.	14	.	.	.
O=C(NCc1ccc2c(c1)OCO2)C(=O)NCC1OCCCN1S(=O)(=O)c1cc(F)ccc1F (stereo not given)	.	12.6	.	.	.
N#CC1CC(c2ccccc2)Nc2cc(Cl)ccc2N1 (stereo not given)	.	13.5	.	.	.
O=C(Cc1nnc(NC(=O)c2ccccc2)s1)N/N=C/c1cccc(O)c1	.	41.4	.	.	.
COc1ccc(-c2csc(NC(=S)NC(=O)c3cccs3)n2)cc1OC	/	10	.	.	.
Oc1ccc(-c2cc(-c3ccc(O)cc3)nc(-c3ccccc3)n2)cc1	.	28.8	.	.	.
COCCNc1nnnc2c1sc1nc(N3CCOCC3)c3c(c12)CCCC3	/	/	/	.	/
COc1ccc(C(=O)/C=C/c2ccc(O)cc2)c(O)c1C/C=C(\C)CCC=C(C)C	.	30	.	/	.
COc1ccc(NC(=O)c2cc(-c3cc(C)c(C)cc3O)n[nH]2)c(OC)c1	.	42.0	.	.	.
O=C(Nc1ccccc1)Nc1cccc(Cl)c1	.	29	.	.	.
Cc1ccc(C(=O)NCC(=O)OCC(=O)c2ccccc2)s1	.	.	.	/	.
CCCS(=O)(=O)Nc1ccc(Nc2c3ccccc3nc3ccccc23)c(OC)c1	/	.	/	/	54
CC(C)/C=C1\CC/C(=C\c2ccc(N(C)C)cc2)C1=O	.	.	.	.	.
Cc1cccc(C)c1NC(=O)Cn1nnc(C(=O)Nc2ccc(F)cc2F)c1N	.	.	.	.	46
COc1cc(NC(=O)c2csc(N)n2)cc(C(=O)Nc2cccc(C(F)(F)F)c2)c1	.	19	.	/	.
O=C(Cn1sc2ccccc2c1=O)N1CCN(C(=O)c2ccco2)CC1	.	.	.	.	.
Cc1ccc(C(=O)Nc2nnc(NC(=S)Nc3ccccc3)s2)cc1	.	32	.	.	.
SMILES	CR mimetic SO	NR3A LBD binder	UBC13 inh	NALP1 yeast inh	dFosB act
COc1cccc(N2C(=O)CC(NNC(=O)c3cccs3)C2=O)c1 (stereo not given)	.	.	.	.	.
O=C(Nc1ccc2nc(-c3ccc(Br)o3)[nH]c2c1)c1ccco1	.	10	.	.	.
Cc1ccc(S(=O)(=O)CCC(=O)Nc2ccc(S(=O)(=O)N(C)C)cc2)cc1	.	/	.	.	/
O=C(/C=C/c1cccs1)Nc1nncs1	.	.	.	.	.
CSc1ccc(Cl)c(C(=O)OCC(=O)NC2CC2)c1	.	12	.	.	.
Cc1nn(-c2ccccc2)c(Cl)c1/C=N/NS(=O)(=O)c1ccc(Br)cc1	.	17	.	.	.
CC(=O)N1C=CN(C(C)=O)C(c2cn(C)c3ccccc23)C1c1cn(C)c2ccccc12 (stereo not given)	.	14	.	.	.
COc1cccc(/C=N/NC(=O)CNC(=O)COc2ccccc2)c1O	.	.	.	.	.
Cn1c(C(=O)Nc2ccccc2)cc2sccc21	.	22	.	.	.
CCOC(=O)N1CCc2c(sc(NC(=O)CCS(=O)(=O)c3ccccc3)c2C(N)=O)C1	.	.	.	.	.
Cc1cccc(NCCC(=O)c2ccc(Br)cc2)c1	.	.	.	.	.
CCOC(=O)C1CCCN(C(=O)c2ccc(Cl)c(S(=O)(=O)N3CCCCCC3)c2)C1 (stereo not given)	.	.	.	.	.
Nc1ccc(C(=O)N/N=C/c2cn(Cc3ccc(F)cc3)c3ccccc23)cc1	.	15.6	.	.	.
CC/C(=N\NC(=O)c1nnn(-c2nonc2N)c1-c1cccs1)c1ccccc1	.	.	.	.	.
Cc1ccc(Oc2ncccc2/C=N/OCc2ccc(Cl)cc2Cl)cc1	.	14.0	.	.	.
Cc1ccc(-c2cn3cccnc3n2)cc1NC(=O)c1ccc(Br)o1	.	.	.	/	.
CC(=O)N1CCN(C(=O)COC(=O)/C=C/c2ccccc2[N+](=O)[O-])CC1	.	.	.	/	.
COc1ccc(CC(=O)Nc2nc(-c3ccc(OC)c(OC)c3)cs2)cc1OC	.	.	.	.	.
CCN(CC)C(=O)C1CCN(S(=O)(=O)c2cccc3nonc23)CC1	.	.	.	43	.
CCOC(=O)c1ccc(N/C=C\C(=O)c2cccc(OC)c2)cc1	.	.	.	.	.
COC(=O)c1c(NC(=O)C(C)C)sc(C(=O)N2CCOCC2)c1C	.	.	.	.	.
COc1cc(/C=C/c2ccc3c(Br)cc(Br)c(O)c3n2)ccc1O	.	16	/	.	.
Oc1ccc(-c2c(C3=CCCCC3)sc3ccccc23)cc1	.	.	/	.	.
C=CCN(C(=O)Cn1nc(C)n2c(cc3cc(C)ccc32)c1=O)c1ccccc1	.	.	.	.	.
CCOC(=O)/C(=N\Nc1cccc(Cl)c1)Sc1nnc(-c2ccc(OC)cc2)n1C	.	13.2	.	.	.
SMILES	CR mimetic SO	NR3A LBD binder	UBC13 inh	NALP1 yeast inh	dFosB act
COc1ccc(NC(=O)CN2CCC(C(=O)c3ccc(F)cc3)CC2)c(OC)c1	.	.	.	.	.
O=C(CSc1ccc(Cl)cc1)Nc1cccc(-c2nc3ccccc3[nH]2)c1	.	32	.	.	.
Cc1nnc(N=c2ssnc2Cl)o1	.	21.3	.	/	.
COc1ccc(S(=O)(=O)N(C)C[C@H]2Oc3c(NS(=O)(=O)c4ccc(F)cc4)cccc3C(=O)N([C@H](C)CO)C[C@@H]2C)cc1	.	.	.	/	.
CCSc1ccc(C(=O)NCC(=O)O)cc1	.	.	.	.	.
NC(=S)Nc1ccc(S(=O)(=O)c2ccc(NC(N)=S)cc2)cc1	.	23.3	.	.	.
